From ChEMBL document CHEMBL3988442, “University of Dundee, Small-Polar-MMV Screening Library” (2021)
For some of these results: Measured potencies and affinities stand elsewhere.

How the values were obtained:
Set-up in all cases: scale not given: direction of the effect not stated beside the values
[1] = target: Protein translocase subunit SecA (Escherichia coli (strain K12)) (UniProt P10408); assay: Assay to Identify E. coli SecA ATPase Inhibitors; assay type: functional; details: 30 µM
[2] = target: T1, Ubiquitin-activating enzyme e1, putative (Leishmania donovani (strain BPK282A1)) (UniProt E9BSI1); assay: Leishmania donovani Ubiquitin Activating Enzyme (LdE1); assay type: functional; details: 30 µM
T1 sequence (whole entry): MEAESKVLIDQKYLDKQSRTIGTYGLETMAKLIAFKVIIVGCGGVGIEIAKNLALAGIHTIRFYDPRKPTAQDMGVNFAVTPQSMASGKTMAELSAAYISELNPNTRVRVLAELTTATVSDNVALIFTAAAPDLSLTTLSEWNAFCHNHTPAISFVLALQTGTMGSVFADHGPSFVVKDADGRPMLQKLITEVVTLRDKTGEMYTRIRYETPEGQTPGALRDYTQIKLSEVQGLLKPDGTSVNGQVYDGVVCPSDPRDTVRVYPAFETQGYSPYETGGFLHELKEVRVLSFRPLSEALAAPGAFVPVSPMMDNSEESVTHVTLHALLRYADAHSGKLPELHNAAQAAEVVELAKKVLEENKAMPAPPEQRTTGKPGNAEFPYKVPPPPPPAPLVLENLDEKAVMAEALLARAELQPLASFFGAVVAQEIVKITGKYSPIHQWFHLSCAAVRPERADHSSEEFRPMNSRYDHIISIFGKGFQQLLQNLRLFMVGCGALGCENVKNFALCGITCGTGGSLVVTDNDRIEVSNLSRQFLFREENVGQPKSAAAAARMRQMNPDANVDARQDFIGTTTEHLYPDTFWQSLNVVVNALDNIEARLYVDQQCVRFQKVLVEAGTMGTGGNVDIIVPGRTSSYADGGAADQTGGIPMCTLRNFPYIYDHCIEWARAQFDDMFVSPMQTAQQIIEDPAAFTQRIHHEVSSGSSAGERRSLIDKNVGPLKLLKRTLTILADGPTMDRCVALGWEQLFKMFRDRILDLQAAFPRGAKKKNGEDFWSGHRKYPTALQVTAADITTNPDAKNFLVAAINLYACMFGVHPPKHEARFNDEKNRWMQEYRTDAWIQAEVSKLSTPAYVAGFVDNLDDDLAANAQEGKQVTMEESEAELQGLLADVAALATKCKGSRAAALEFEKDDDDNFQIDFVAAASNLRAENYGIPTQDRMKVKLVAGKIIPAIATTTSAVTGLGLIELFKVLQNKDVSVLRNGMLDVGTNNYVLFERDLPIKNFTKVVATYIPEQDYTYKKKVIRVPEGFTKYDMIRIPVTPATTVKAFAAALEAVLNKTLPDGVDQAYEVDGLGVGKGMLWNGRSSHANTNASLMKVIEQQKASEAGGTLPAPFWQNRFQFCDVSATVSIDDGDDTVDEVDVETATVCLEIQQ

[3] = target: AMP-activated protein kinase, AMPK (Homo sapiens) (UniProt P54646+O43741+P54619+Q9UGJ0+Q9Y478+Q13131+Q9UGI9); assay: AMP-dependent Kinase enzyme assay. An in vitro enzyme assay that detects ADP turnover that is directly proportional to AMPK activity. This uses naive AMPK that is activated during the assay with MK-8722; assay type: functional; details: 30 µM
[4] = target: Sialic acid-binding Ig-like lectin 9 (Homo sapiens) (UniProt Q9Y336); assay: Hs-Siglec9 ALPHAscreen SOP 20170721; details: 10 µM
Sequence of Sialic acid-binding Ig-like lectin 9 (Homo sapiens) (Q9Y336 whole entry): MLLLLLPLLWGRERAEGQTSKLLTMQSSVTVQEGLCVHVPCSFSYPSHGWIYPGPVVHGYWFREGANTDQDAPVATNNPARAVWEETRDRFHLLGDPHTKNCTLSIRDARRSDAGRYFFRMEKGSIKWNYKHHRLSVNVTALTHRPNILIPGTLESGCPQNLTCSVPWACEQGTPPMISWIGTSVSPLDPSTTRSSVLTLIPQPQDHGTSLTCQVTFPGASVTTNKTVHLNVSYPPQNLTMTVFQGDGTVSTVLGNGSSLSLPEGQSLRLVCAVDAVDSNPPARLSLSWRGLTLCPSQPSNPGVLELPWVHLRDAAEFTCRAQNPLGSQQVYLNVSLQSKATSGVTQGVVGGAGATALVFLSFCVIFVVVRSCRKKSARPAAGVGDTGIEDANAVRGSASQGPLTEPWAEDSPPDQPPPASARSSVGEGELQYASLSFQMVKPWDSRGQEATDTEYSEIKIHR

Trypanosoma cruzi = assay: Trypanosoma cruzi phosphomannomutase and mannose-1-phosphate guanylyltransferase assay; assay type: functional; details: 10 µM
[5] = target: T2, Arginase-2, mitochondrial (Homo sapiens) (UniProt P78540); assay: in vitro enzyme assay to detect the production of urea directly proportional to the activity of Arginase II; assay type: functional; details: 33.3 µM; note: in the data most compounds retested in dose-response had high values
T2 sequence (whole entry): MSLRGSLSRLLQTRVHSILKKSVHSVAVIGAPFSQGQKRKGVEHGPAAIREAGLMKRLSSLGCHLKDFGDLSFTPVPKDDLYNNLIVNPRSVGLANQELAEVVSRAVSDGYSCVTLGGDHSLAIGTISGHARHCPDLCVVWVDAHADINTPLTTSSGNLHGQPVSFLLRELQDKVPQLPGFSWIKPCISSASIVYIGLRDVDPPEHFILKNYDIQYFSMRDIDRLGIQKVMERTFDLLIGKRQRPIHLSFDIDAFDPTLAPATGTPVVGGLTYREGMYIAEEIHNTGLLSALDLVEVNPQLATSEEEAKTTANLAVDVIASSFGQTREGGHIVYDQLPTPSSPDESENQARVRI

[6] = target: T3, Proteasome subunit beta (Trypanosoma cruzi) (UniProt O96673); assay: Trypanosoma cruzi proteasome chymotrypsin-like activity (TcProtChymo) assay.; note: in the data most compounds retested in dose-response had high values; assay type: functional; details: 9.37 µM
T3 sequence (whole entry): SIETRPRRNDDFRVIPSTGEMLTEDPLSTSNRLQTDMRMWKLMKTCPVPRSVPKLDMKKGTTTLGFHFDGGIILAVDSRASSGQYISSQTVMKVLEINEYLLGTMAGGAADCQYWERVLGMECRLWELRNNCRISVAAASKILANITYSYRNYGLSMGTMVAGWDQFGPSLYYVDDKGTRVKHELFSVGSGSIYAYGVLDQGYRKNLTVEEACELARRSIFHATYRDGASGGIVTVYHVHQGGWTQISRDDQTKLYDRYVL

Homo sapiens = species on record: Homo sapiens; assay: To identify inhibition of the IFN signalling (Jak-Stat) pathway via expression of an eGFP reporter gene under the control of an IFN-stimulated response element (ISRE) containing MxA promoter.; assay type: functional; details: 30 µM
[7] = target: T4, Tyrosyl-tRNA synthetase, putative (Trypanosoma cruzi (strain CL Brener)) (UniProt Q4DSP6); assay: Trypanosoma cruzi tyrosyl tRNA synthetase (TcYRS) _High Tyrosine SOP; assay type: functional; details: 30 µM; note: in the data most compounds retested in dose-response had high values
T4 sequence (whole entry): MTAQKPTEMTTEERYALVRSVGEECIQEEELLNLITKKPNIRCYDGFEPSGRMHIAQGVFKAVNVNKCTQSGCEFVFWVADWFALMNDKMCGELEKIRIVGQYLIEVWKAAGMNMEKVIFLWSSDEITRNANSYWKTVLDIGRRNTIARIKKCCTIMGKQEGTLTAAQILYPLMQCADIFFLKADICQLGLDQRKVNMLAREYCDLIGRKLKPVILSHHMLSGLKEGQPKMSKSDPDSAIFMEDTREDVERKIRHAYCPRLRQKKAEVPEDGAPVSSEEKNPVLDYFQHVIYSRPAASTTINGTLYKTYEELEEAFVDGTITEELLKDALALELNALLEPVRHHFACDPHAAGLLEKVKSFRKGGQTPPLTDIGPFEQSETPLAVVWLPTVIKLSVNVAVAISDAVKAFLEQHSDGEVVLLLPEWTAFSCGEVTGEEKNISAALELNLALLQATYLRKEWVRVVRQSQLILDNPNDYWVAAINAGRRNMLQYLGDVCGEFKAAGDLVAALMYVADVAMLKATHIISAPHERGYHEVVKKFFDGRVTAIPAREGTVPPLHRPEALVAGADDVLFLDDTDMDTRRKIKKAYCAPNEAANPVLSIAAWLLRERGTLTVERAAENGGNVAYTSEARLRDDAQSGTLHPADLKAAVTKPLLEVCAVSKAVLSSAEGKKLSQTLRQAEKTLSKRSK

[8] = target: T4, Tyrosyl-tRNA synthetase, putative (Trypanosoma cruzi (strain CL Brener)); assay: Trypanosoma cruzi tyrosyl tRNA synthetase (TcYRS) SOP; assay type: functional; details: 30 µM
[9] = target: Chromo domain-containing protein 1 (Saccharomyces cerevisiae (strain ATCC 204508 / S288c) (Baker's yeast)) (UniProt P32657); assay: ScCHD-1 Enzyme Inhibition Assay; assay type: functional; details: 30 µM; note: in the data most compounds retested in dose-response had high values
Sequence of Chromo domain-containing protein 1 (Saccharomyces cerevisiae (strain ATCC 204508 / S288c) (Baker's yeast)) (P32657 whole entry, the tested form may be a part): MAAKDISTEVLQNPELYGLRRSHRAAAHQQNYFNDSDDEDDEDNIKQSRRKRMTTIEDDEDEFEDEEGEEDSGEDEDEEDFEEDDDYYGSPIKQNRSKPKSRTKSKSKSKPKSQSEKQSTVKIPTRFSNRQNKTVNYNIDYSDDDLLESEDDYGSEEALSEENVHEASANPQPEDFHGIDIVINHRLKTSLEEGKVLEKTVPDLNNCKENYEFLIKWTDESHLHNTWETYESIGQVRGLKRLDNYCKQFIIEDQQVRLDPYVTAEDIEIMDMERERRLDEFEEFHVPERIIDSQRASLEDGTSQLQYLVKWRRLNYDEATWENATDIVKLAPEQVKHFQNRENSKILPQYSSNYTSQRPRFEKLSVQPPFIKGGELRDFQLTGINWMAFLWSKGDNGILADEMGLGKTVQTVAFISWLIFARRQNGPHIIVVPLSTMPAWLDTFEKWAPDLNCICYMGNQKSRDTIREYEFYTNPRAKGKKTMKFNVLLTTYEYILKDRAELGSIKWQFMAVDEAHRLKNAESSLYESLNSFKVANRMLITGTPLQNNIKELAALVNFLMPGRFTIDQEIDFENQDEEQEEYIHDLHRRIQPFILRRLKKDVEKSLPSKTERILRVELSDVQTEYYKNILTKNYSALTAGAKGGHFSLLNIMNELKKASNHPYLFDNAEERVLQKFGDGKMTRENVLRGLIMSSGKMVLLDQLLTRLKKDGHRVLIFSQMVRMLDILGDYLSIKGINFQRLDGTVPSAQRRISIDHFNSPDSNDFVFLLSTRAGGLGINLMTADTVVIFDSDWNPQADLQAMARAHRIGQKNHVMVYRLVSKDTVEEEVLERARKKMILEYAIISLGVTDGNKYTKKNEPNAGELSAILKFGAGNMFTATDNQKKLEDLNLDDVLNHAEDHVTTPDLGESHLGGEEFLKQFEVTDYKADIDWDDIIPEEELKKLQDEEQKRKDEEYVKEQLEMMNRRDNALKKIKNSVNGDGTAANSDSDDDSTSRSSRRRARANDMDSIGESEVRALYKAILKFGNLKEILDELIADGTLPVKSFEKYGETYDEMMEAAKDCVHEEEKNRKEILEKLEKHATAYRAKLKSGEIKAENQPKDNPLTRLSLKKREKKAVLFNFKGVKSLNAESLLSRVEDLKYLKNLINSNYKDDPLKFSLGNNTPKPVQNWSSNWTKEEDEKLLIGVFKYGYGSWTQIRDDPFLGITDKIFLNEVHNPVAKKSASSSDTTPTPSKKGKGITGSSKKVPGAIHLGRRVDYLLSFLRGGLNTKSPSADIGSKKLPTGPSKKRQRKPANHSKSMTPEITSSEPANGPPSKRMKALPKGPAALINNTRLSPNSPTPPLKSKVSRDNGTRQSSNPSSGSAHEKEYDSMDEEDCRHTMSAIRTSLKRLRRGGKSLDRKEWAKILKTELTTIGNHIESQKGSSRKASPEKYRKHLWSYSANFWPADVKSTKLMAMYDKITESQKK

Sequence of Protein translocase subunit SecA (Escherichia coli (strain K12)) (P10408 whole entry): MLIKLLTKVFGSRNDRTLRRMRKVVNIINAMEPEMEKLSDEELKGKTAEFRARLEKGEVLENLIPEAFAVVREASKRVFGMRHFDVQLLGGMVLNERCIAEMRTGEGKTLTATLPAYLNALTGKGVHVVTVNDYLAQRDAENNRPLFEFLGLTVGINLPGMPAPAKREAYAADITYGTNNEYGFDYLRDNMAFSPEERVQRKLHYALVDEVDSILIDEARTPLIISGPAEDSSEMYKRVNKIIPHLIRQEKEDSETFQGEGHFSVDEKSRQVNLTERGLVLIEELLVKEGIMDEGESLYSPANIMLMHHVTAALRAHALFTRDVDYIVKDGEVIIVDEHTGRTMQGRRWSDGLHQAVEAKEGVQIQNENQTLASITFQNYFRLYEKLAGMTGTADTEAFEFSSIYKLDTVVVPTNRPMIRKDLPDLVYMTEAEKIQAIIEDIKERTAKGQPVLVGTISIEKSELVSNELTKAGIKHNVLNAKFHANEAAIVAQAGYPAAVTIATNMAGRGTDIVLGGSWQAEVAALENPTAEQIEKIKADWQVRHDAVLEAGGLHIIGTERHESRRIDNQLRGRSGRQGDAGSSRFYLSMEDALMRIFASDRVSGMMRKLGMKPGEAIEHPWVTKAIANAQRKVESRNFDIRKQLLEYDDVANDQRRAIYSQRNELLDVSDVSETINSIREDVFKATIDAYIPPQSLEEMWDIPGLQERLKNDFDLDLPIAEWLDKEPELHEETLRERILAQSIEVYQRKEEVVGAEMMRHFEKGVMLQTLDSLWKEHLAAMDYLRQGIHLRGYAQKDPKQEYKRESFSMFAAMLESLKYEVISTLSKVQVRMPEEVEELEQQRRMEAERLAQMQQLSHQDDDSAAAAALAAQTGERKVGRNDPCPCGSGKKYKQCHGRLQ

SMILES	Percent Effect [1]	Percent Effect [2]	Percent Effect [3]	Percent Effect [4]	Percent Effect (Trypanosoma cruzi)	Percent Effect [5]	Percent Effect [6]	Percent Effect (Homo sapiens)	Percent Effect [7]	Percent Effect [8]	Percent Effect [9]
CC(C)NC(=O)N1CCC(n2ccc(C(F)(F)F)n2)CC1	-6.7%	5.48%	-3.52%	-4.66%	-2.74%	-0.909%	5.32%	-13.8%	0%	7.5%	-2.82%
Cc1nn(C)c(Cl)c1C1CCCN1C(=O)c1ccc2c(c1)OCO2 (stereo not given)	-1.18%	-2.7%	-7.03%	-0.722%	-5.38%	-2%	-0.901%	13.8%	0.493%	-6.17%	0.203%
Cc1cc(=O)n(CC(=O)Nc2ccc(C(N)=O)cc2)nc1C	-0.496%	0%	-2.6%	15.7%	3.67%	0.952%	11.6%	4.44%	1.59%	9.76%	-0.0727%
CC(C)N1CCC(NCc2cccnc2N(C)C)CC1	-6.06%	5.33%	-3.18%	0.114%	0.487%	2.6%	7.15%	0.898%	-0.546%	8.64%	-4.8%
CC(C)n1ccnc1CN1CCCN(C(=O)CC2C=CCC2)CC1 (stereo not given)	-5.72%	-1.27%	12.6%	-5.19%	-3.18%	-6.67%	17.8%	9.57%	-2.08%	-5.06%	-12.8%
Cc1csc(C2CCCN(C(=O)c3cc(Cl)c[nH]3)C2)n1 (stereo not given)	-4.24%	5.41%	-0.992%	9.99%	-5%	-2%	3.96%	19%	14.3%	13.6%	-2.75%
Cc1nc(-c2ccsc2)ccc1C(=O)NCCC(=O)N1CCCC1	-5.91%	13.2%	-2.05%	5.21%	6.2%	1.15%	3.34%	-2.2%	-1.47%	9.76%	-11.3%
O=C(c1ccc(F)c(F)c1)N1CCCSCC1CN1CCCC1 (stereo not given)	-3.82%	0%	4.53%	-1.26%	2.86%	-0.645%	8.7%	-1.06%	7.41%	16.7%	-8.34%
O=C1CC[C@H]2[C@H](CCN2C(=O)C2CCOCC2)N1Cc1ccncc1	-2.75%	22.7%	-7.93%	0.426%	2.95%	-3.35%	17.7%	-2.05%	6.35%	15.4%	-9.4%
Cc1nnc(N2CC[C@H](OCC3CC3)[C@@H](Cc3ccccc3)C2)s1	-2.17%	-5.33%	8.54%	9.81%	5.99%	-31.7%	7.01%	-7.72%	0%	5%	-3.2%
COc1ccc(-c2noc(CN3CCc4cncnc4C3)n2)cc1	-3.37%	-15.8%	-14.9%	2.94%	7.52%	0%	18.6%	8.69%	8.33%	9.76%	25%
CC(C)Cc1noc(CN2CCN(c3nccs3)CC2)n1	-8.59%	10.4%	5.21%	0.0825%	-5.99%	-2.13%	6.25%	33.3%	0.971%	7.32%	-3.68%
COCc1cccc(NC(C)C(=O)N(C)Cc2ccccc2)c1 (stereo not given)	-8.46%	10.8%	-16.3%	48%	7.92%	33.5%	-1.46%	-2.64%	6.45%	13.6%	-14.3%
CCS(=O)(=O)N1CCc2c(CN(C)Cc3ccco3)cncc2C1	-1.78%	-2.67%	2.28%	4.22%	-3.86%	-1.61%	11.3%	-0.516%	-2.08%	5%	-3.58%
CN(C)C(=O)CSc1nnc(CCNC(=O)OC(C)(C)C)o1	-1.89%	9.33%	6.95%	-7.38%	-8.64%	-13.6%	13.9%	10.4%	-3.17%	2.56%	-10.9%
O=C1CC[C@H]2[C@H](CCN2C(=O)C2CCCO2)N1CCN1CCCC1 (stereo not given in full)	1.49%	1.33%	6.35%	-1.83%	0.393%	-3.7%	10.7%	-5.66%	2.12%	0%	-4.01%
Cc1cnc(N2C[C@H]3C[C@H](C(=O)N(C)C)[C@@H](C2)O3)nc1	-4.03%	-5.33%	5.45%	-2.75%	6.76%	-46.1%	1.54%	-13.3%	-1.04%	0%	-3.12%
CCN(CC1CN(Cc2ncc[nH]2)CCO1)c1cccnn1 (stereo not given)	-4.66%	8%	-8.56%	6.93%	1.46%	5.21%	16.2%	6.04%	4.92%	8.64%	-4.63%
CNC(=O)c1cnc(/C=C/c2cc(OC)c(OC)c(OC)c2)s1	-3.62%	16.2%	-4.03%	8.07%	1.56%	21.2%	16%	40.4%	9.9%	18.3%	-13%
COCCN1CCC(N(Cc2noc(C3CC3)n2)C(C)=O)C1 (stereo not given)	-2.54%	13.5%	-5%	-6.65%	-5.11%	-0.924%	18.3%	20.9%	0.99%	11%	-8.27%
